Results on 22 compounds are retold here after the supplement of paper PMC10127200.

Test in all cases: Euclidean distance of Cell Painting phenotypic profile (signed KS, 77 features) to DMSO centroid (dimensionless distance); 5 or 10 uM (library dependent); higher = stronger phenotypic change vs DMSO (phenoactivity)
Common to all, as to details: 48 h

The test system of one experiment is 786-O. The procedure, abridged: (§1)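 At 10 or 5 uM, as set by the library, and 0.1% DMSO final, compounds were applied for 48 h to five cancer lines and one healthy fibroblast line. Stained cells were imaged confocally at 20X in 9 fields per well, and Harmony extracted 77 features scored as signed Kolmogorov-Smirnov statistics against vehicle wells on the same plate. Profiles underwent plate-position correction, correlation weighting and replicate averaging at the top dose. Phenoactivity is the Euclidean distance from each such profile to the median vehicle profile.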

The next experiment concerns A549. The procedure, abridged: as §1
Another experiment deals with DU145. The essentials:
as §1

The next experiment concerns FB. The essentials: as §1
For the next experiment, the system named is HEPG2. The essentials: as §1
Another experiment deals with OVCAR4. The essentials:
as §1

Where a name gives a salt, the structure may show the parent alone.

As to `COC(=O)C1=C(C)NC(C)=C(C(=O)OC)C1c1ccccc1[N+](=O)[O-]` [Nifedipine], the Euclidean distance with 786-O worked out at 1.37; with A549, 0.783; with DU145, 0.776; with FB, 1.11; with HEPG2 it was 1.58.

On to `C=C[C@H]1CN2CC[C@H]1C[C@@H]2[C@@H](O)c1ccnc2ccc(OC)cc12` [Quinidine sulfate], for which the Euclidean distance in the experiment with 786-O stood at 0.69; with A549, 0.88; with DU145 it was 1.08; in the experiment with FB, 0.954; in the experiment on HEPG2 it was 0.831.

Consider `O=C1Cc2cc(CCN3CCN(c4nsc5ccccc45)CC3)c(Cl)cc2N1` [Ziprasidone HCl], for which the Euclidean distance worked out at 1.99 in the experiment with 786-O; 1.47 with A549; 1.15 with DU145; 1.3 in the experiment with FB; 0.985 with HEPG2; 1.64 with OVCAR4.

Regarding `CC(Cc1ccc(O)c(O)c1)C(C)Cc1ccc(O)c(O)c1` (centres undefined) [Nordihydroguaiaretic acid (NDGA)], the Euclidean distance came to 1.19 in the experiment on 786-O; 0.902 in the experiment with A549; 1.27 in the experiment with DU145; 1.54 with FB; 1.06 in the experiment with HEPG2; 0.861 in the experiment with OVCAR4.

Take `CC[N+](C)(C)c1cccc(O)c1` [Edrophonium chloride]: the Euclidean distance in the experiment on 786-O is 0.852; in the experiment on A549, 0.865; with DU145, 0.738; in the experiment with FB it was 0.728; with HEPG2, 0.598; in the experiment on OVCAR4, 0.943.

Turning to `C[C@@H]1[C@H](O)[C@@H](C)/C=C/C=C/C=C/C=C/C=C/C=C/C=C/[C@H](O[C@@H]2O[C@H](C)[C@@H](O)[C@H](N)[C@@H]2O)C[C@@H]2O[C@](O)(C[C@@H](O)C[C@@H](O)[C@H](O)CC[C@@H](O)C[C@@H](O)CC(=O)O[C@H]1C)C[C@H](O)[C@H]2C(=O)O` [Amphotericin B], the Euclidean distance in the experiment with 786-O is 1.91; in the experiment with A549, 1.67; in the experiment on DU145, 1.91; in the experiment on FB, 3.03; in the experiment with HEPG2, 1.43; in the experiment on OVCAR4, 1.93.

As for `CC[C@H](C)[C@H](NC(=O)[C@H]([C@@H](C)CC)N(C)C(C)=O)C(=O)N[C@H](C(=O)N[C@@H](CC(C)C)C(=O)[C@@]1(C)CO1)[C@@H](C)O` [Epoxomycin], the Euclidean distance in the experiment with 786-O came to 2.19; in the experiment on A549, 2.8; in the experiment on DU145, 2.62; in the experiment on FB it was 2.62; with HEPG2, 2.95; in the experiment on OVCAR4, 3.12.

Consider `CCOc1ccc(Cc2cc([C@@H]3O[C@H](SC)[C@@H](O)[C@H](O)[C@H]3O)ccc2Cl)cc1` [Sotagliflozin (LX4211)], for which the Euclidean distance was 1.32 with 786-O; 1.07 in the experiment on A549; 1.9 in the experiment with DU145; 0.889 with FB; 0.553 with HEPG2; 0.781 in the experiment on OVCAR4.

Take `O=C(O)c1cn(-c2ccc(F)cc2)c2cc(N3CCNCC3)c(F)cc2c1=O` [Sarafloxacin HCl]: the Euclidean distance was determined as 1.11 in the experiment on 786-O; 0.812 in the experiment with A549; 1.78 in the experiment with DU145; 0.799 in the experiment with FB; 0.601 in the experiment on HEPG2; 0.719 in the experiment on OVCAR4.

As for `Cc1nccn1CCC(C(N)=O)(c1ccccc1)c1ccccc1` [Imidafenacin], the Euclidean distance in the experiment on 786-O stood at 0.703; with A549, 1.19; in the experiment on DU145, 1.34; in the experiment with FB it was 1.02; in the experiment on HEPG2, 0.727; in the experiment with OVCAR4, 1.42.

As to `CN(C[C@@H]1COCCO1)S(=O)(=O)Nc1ccc2ccc3ncc(-c4cnn(C)c4)cc3c(=O)c2c1`, the Euclidean distance in the experiment with 786-O was found to be 1; in the experiment on A549, 0.895; with DU145 it was 1.01; in the experiment with FB, 3.07; with HEPG2, 0.888; with OVCAR4, 1.

For `COc1ccc(CCN(C)CCCC(C#N)(c2ccc(OC)c(OC)c2)C(C)C)cc1OC` (centres undefined) [Verapamil HCl], the Euclidean distance with 786-O came to 0.99; in the experiment on A549, 0.567; in the experiment with DU145, 0.723; in the experiment on FB it was 1.41; in the experiment on HEPG2 it was 0.719.

On to `C[C@]1(c2nc3c(C(N)=O)cccc3[nH]2)CCCN1` [Veliparib (ABT-888)], for which the Euclidean distance with 786-O was 1.29; in the experiment with A549, 1; in the experiment with DU145, 0.896; in the experiment on FB, 1.35; with HEPG2 it was 0.938; in the experiment with OVCAR4, 1.16.

Consider `O=C(O[C@H]1CN2CCC1CC2)N1CCc2ccccc2[C@@H]1c1ccccc1` [Solifenacin succinate], for which the Euclidean distance in the experiment on 786-O was determined as 1.31; with A549, 1.56; in the experiment with DU145, 1.17; with FB it was 2.68; with HEPG2 it was 2.17; with OVCAR4, 1.98.

As for `OCCOCCN1CCN(C(c2ccccc2)c2ccc(Cl)cc2)CC1` (centres undefined) [Hydroxyzine 2HCl], the Euclidean distance in the experiment on 786-O worked out at 1.32; in the experiment on A549, 0.879; with DU145, 1.07; with FB, 0.804; with HEPG2, 1.04; with OVCAR4, 1.17.

With `Cc1cc(C)nc(NS(=O)(=O)c2ccc(NC(=S)NC(=O)COc3ccc(Br)cc3Cl)cc2)n1`, the Euclidean distance worked out at 0.465 in the experiment with 786-O; 0.727 in the experiment on A549; 0.713 in the experiment with DU145; 0.857 with FB; 2.1 in the experiment on HEPG2; 0.759 with OVCAR4.

Take `O=c1[nH]cc(F)c(=O)[nH]1` [Fluorouracil (5-Fluoracil. 5-FU)]: the Euclidean distance in the experiment on 786-O was 1.5; with A549, 3.01; in the experiment on DU145, 1.12; with FB it was 2.37; in the experiment with HEPG2, 2.13; in the experiment with OVCAR4 it was 2.12.

For the compound `CC1CS(=O)(=O)CCN1/N=C/c1ccc([N+](=O)[O-])o1` (centres undefined) [Nifurtimox], the Euclidean distance with 786-O was determined as 1.55; with A549, 0.675; in the experiment on DU145, 1.08; in the experiment on FB, 0.936; in the experiment on HEPG2, 1.04; in the experiment with OVCAR4 it was 1.33.

Take `Cc1c(Cn2c(C)nc3c(C(=O)O)cc(N4CCOCC4)cc32)cccc1C(F)(F)F`: the Euclidean distance in the experiment on 786-O came out at 2.39; in the experiment on A549, 1.14; in the experiment on DU145, 1.28; with FB, 1.21; in the experiment on HEPG2 it was 0.982; with OVCAR4 it was 1.33.

With `C[C@H](Cn1cnc2c(N)ncnc21)OCP(=O)(O)O` [Tenofovir], the Euclidean distance in the experiment with 786-O came out at 1.59; in the experiment with A549, 1.45; in the experiment on DU145 it was 0.705; with FB, 0.924; in the experiment with HEPG2, 1.26; in the experiment with OVCAR4, 1.07.

Turning to `CNS(=O)(=O)C[C@H]1CC[C@H](N(C)c2[nH]cnc3nccc2-3)CC1`, the Euclidean distance with 786-O was 1.06; in the experiment with A549, 0.94; in the experiment with DU145, 1.61; in the experiment with FB it was 1.3; in the experiment on HEPG2 it was 0.907; in the experiment with OVCAR4 it was 0.949.

In the case of `Cc1cc(C(C)Nc2ccccc2)c2nc(N3CCOCC3)cc(=O)n2c1` (centres undefined), the Euclidean distance in the experiment on 786-O amounted to 1.4; in the experiment on A549, 1.16; with DU145, 1.61; in the experiment with FB, 1.62; in the experiment on HEPG2, 1.29; in the experiment on OVCAR4, 2.37.
